Test results published in PubChem BioAssay (NCATS).
Records with an inconclusive call do not appear. Unless noted, calls come from the whole dose curve; as a rule, active = well fitted curve in either direction with a large enough effect (not every such curve was filed as active); inconclusive = small, poorly fitted or top-dose-only effect, or another doubt; inactive = flat fitted curve, though single readings scatter.

Key:
[1] = AP1 Signaling Pathway (AID 357); conditions: ME-180 AP-1-bla reporter, EGF-induced, beta-lactamase ratio, 5 h; at 17.2 µM (top of the series) unless noted;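 note: ME-180 reporter cells stimulated with EGF at its EC50 level; % is set by controls: 0 for no effect and ±100 for the full control effect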
Procedure, shortened: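 Read-out was the 460nm/530nm emission ratio (excitation 405nm) after CCF4 loading for 2.5 hours at room temperature. Cells carried an AP-1-driven beta-lactamase reporter, were stimulated with EC50 EGF plus compound for 5 hours, and AC50 values came from titrations.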

[2] = NFAT Signaling Pathway (AID 444); conditions: Jurkat NFAT-bla M1, carbachol, beta-lactamase ratio, 5 h; at 17.2 µM (top of the series) unless noted;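 note: carbachol stimulus at about its EC50 of 1 µM final; % is set by controls: 0 for no effect and ±100 for the full control effect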
Procedure, shortened: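 Read-out: CCF4 FRET ratio (460 nm/530 nm) after 1 h RT dye loading, used for %activity and AC50 from titration series. Cells: Jurkat NFAT-β-lactamase/M1 line, treated with compound plus 1 uM carbachol for 5 h, 37 °C.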

[3] = Stat Signaling Pathway (AID 446); conditions: ME-180 SIE beta-lactamase reporter, IL-6 stimulated, 5 h; at 17.2 µM (top of the series) unless noted;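 note: ME-180 cervical cancer cells given 40 pM IL-6 alongside compound; SIE-controlled beta-lactamase reporter measured as 460/530 nm FRET emission ratio; % is set by controls: 0 for no effect and ±100 for the full control effect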
Procedure, shortened: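 Reporter line: ME-180 cervical carcinoma, SIE-beta-lactamase. Treatment: compound with 40 pM IL-6, 5 hrs, 37 C, in low-serum OPTI-MEM with 10 mM HEPES pH 7.3. Detection: 460/530 nm fluorescence.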

[4] = target: Glucocorticoid receptor (Homo sapiens) (UniProt P04150); test: GR-GFP Redistribution (AID 450;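 active = compounds whose dose series gives a full or clear partial fitted curve of increased nuclear translocation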; note: potency is the fitted concentration of half-maximal effect)
Glucocorticoid receptor (Homo sapiens), sequence (P04150 whole entry, looked up): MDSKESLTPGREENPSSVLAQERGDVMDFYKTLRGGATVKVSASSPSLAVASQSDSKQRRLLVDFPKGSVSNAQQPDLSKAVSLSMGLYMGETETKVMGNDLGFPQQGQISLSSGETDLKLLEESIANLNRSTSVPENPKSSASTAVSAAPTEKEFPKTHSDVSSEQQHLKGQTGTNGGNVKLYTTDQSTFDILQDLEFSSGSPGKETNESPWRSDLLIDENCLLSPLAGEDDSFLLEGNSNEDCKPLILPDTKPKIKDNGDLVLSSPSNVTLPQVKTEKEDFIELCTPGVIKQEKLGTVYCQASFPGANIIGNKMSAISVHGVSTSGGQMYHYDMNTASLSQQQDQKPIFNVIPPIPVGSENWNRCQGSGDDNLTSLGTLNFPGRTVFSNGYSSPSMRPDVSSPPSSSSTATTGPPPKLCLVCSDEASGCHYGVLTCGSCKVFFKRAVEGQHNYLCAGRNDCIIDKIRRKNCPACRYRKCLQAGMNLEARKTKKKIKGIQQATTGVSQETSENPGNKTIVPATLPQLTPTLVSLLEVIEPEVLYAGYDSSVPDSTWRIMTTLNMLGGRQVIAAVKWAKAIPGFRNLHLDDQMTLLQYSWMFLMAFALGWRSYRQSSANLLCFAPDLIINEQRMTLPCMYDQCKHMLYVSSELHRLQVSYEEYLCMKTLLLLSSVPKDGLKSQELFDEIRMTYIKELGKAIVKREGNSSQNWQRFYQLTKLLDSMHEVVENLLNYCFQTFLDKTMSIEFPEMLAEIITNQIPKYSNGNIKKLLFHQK

O=C1C2ON(c3ccccc3)C(c3cccnc3)C2C(=O)N1Cc1ccccc1 (stereo not given)
inactive: activity change, negative = inhibition [1] -15.2% | activity change, negative = inhibition [2] -1.42% | activity, negative = inhibition [3] -8.95% | Potency [4] > 20.6 µM

COc1ccc(C2=CC(c3cccc(OC)c3)n3nnnc3N2)cc1 (stereo not given)
inactive: activity change, negative = inhibition [1] -24.4% | activity change, negative = inhibition [2] 1.4% | activity, negative = inhibition [3] -2.84% | Potency [4] > 20.6 µM

Cc1cc(=O)oc(C)c1C(=O)NCCc1ccccc1
inactive: activity change, negative = inhibition [1] 8.18% | activity change, negative = inhibition [2] -8.25% | activity, negative = inhibition [3] 14.6% | Potency [4] > 20.6 µM

CCOC(=O)C1=C(N)n2c(s/c(=C\c3ccco3)c2=O)=C(C(=O)OC(C)C)C1c1ccco1 (stereo not given)
inactive: activity change, negative = inhibition [1] 9.43% | activity change, negative = inhibition [2] -23.7% | activity, negative = inhibition [3] 4.26% | Potency [4] > 20.6 µM

CC(C)Cn1cnc2c(c1=O)c1nc3ccccc3nc1n2Cc1ccc2c(c1)OCO2
inactive: activity change, negative = inhibition [1] -7.49% | activity change, negative = inhibition [2] 8.7% | activity, negative = inhibition [3] -6.69% | Potency [4] > 20.6 µM

Cc1ccc(-n2ncc3c(NCCCN4CCCC4=O)ncnc32)c(C)c1
inactive: activity change, negative = inhibition [1] -15.8% | activity change, negative = inhibition [2] 11.5% | activity, negative = inhibition [3] 9.31% | Potency [4] > 20.6 µM

CC(=O)C(=[N+]=[N-])C(=O)NCc1ccccc1
inactive: activity change, negative = inhibition [1] 7.12% | activity change, negative = inhibition [2] -14.9% | activity, negative = inhibition [3] 1.88% | Potency [4] > 20.6 µM

CC1(C)CC(=O)C2=C(C1)N(Cc1ccco1)C(=O)C2(O)C(F)(F)F (stereo not given)
inactive: activity change, negative = inhibition [1] 11.1% | activity change, negative = inhibition [2] -3.91% | activity, negative = inhibition [3] -2.61% | Potency [4] > 20.6 µM

Cc1ccc(/C=N/n2nnnc2N)o1
inactive: activity change, negative = inhibition [1] 2.97% | activity change, negative = inhibition [2] -0.388% | activity, negative = inhibition [3] -5.51% | Potency [4] > 20.6 µM

Cc1ccc(S(=O)(=O)NC(=O)NCc2ccc3c(c2)OCO3)cc1
inactive: activity change, negative = inhibition [1] 12.9% | activity change, negative = inhibition [2] -5.13% | activity, negative = inhibition [3] 0.559% | Potency [4] > 20.6 µM

COc1ccc(-c2cc(=O)[nH]c(=O)[nH]2)cc1
inactive: activity change, negative = inhibition [1] 6.12% | activity change, negative = inhibition [2] -4.97% | activity, negative = inhibition [3] -5.47% | Potency [4] > 20.6 µM

N/C(=N\S(=O)(=O)c1ccc(Cl)s1)c1ccccc1
inactive: activity change, negative = inhibition [1] -2.33% | activity change, negative = inhibition [2] -13.4% | activity, negative = inhibition [3] -9.11% | Potency [4] > 20.6 µM

COC(=O)c1ccc(C2/C(=C(\O)c3cccc(OC)c3)C(=O)C(=O)N2CCCN2CCOCC2)cc1 (stereo not given)
inactive: activity change, negative = inhibition [1] 3.85% | activity change, negative = inhibition [2] -2.61% | activity, negative = inhibition [3] 15.2% | Potency [4] > 20.6 µM

CCOC(=O)c1n[nH]c2ccccc12
inactive: activity change, negative = inhibition [1] 7.22% | activity change, negative = inhibition [2] 0.11% | activity, negative = inhibition [3] -6.98% | Potency [4] > 20.6 µM

c1ccc2c(c1)[nH]c1c(N3CCN(C4CCCCC4)CC3)ncnc12
inactive: activity change, negative = inhibition [1] 2.02% | activity change, negative = inhibition [2] -22.7% | activity, negative = inhibition [3] 0.857% | Potency [4] > 20.6 µM

CCOC(=O)CC(C#N)c1cn(C)c2ccccc12 (stereo not given)
inactive: activity change, negative = inhibition [1] 8.21% | activity change, negative = inhibition [2] -8.09% | activity, negative = inhibition [3] 3.49% | Potency [4] > 20.6 µM

Cc1c(C2Nc3ccccc3NC3=C2C(=O)CC(C)(C)C3)cnn1C (stereo not given)
inactive: activity change, negative = inhibition [1] -9.46% | activity change, negative = inhibition [2] -5.95% | activity, negative = inhibition [3] 14.2% | Potency [4] > 20.6 µM

Cc1ccc(C2/C(=C(\O)c3ccc4c(c3)OCCO4)C(=O)C(=O)N2CCCN(C)C)o1 (stereo not given)
inactive: activity change, negative = inhibition [1] 1.54% | activity change, negative = inhibition [2] -21.4% | activity, negative = inhibition [3] -1.3% | Potency [4] > 20.6 µM

COc1ccc(OC)c(C2/C(=C(\O)c3ccc(OC)c(Cl)c3)C(=O)C(=O)N2CCN(C)C)c1 (stereo not given)
inactive: activity change, negative = inhibition [1] 10.2% | activity change, negative = inhibition [2] 2.23% | activity, negative = inhibition [3] -6.77% | Potency [4] > 20.6 µM

CC(O)c1n(C)c(Cl)c[n+]1C (stereo not given)
inactive: activity change, negative = inhibition [1] 0.68% | activity change, negative = inhibition [2] -4.99% | activity, negative = inhibition [3] -4.96% | Potency [4] > 20.6 µM

O=c1[nH]cnc2cc(-c3ccccc3)sc12
inactive: activity change, negative = inhibition [1] -9.08% | activity change, negative = inhibition [2] 3.27% | activity, negative = inhibition [3] 9.54% | Potency [4] > 20.6 µM

CCN(CC)CCNC(=O)c1c(C)oc2cc(Br)c(OC)cc12
inactive: activity change, negative = inhibition [1] 29.7% | activity change, negative = inhibition [2] -19.9% | activity, negative = inhibition [3] -1.1% | Potency [4] > 20.6 µM

COC(=O)c1ccccc1N1C(=O)[C@@H]2C(c3ccc(Br)cc3)=NO[C@@H]2C1=O
inactive: activity change, negative = inhibition [1] 11.9% | activity change, negative = inhibition [2] 19.8% | activity, negative = inhibition [3] 7.92% | Potency [4] > 20.6 µM

CC(=O)C1=C(O)C(=O)N(c2cccc(C(=O)O)c2)C1c1ccc(F)cc1 (stereo not given)
inactive: activity change, negative = inhibition [1] 15.1% | activity change, negative = inhibition [2] 2.04% | activity, negative = inhibition [3] 4.06% | Potency [4] > 20.6 µM

CCC1SC2=NC(C)=C(C(=O)OCCOC)C(c3ccc(C(=O)OC)cc3)N2C1=O (stereo not given)
inactive: activity change, negative = inhibition [1] 17.5% | activity change, negative = inhibition [2] 6.06% | activity, negative = inhibition [3] -2.24% | Potency [4] > 20.6 µM
